Screens (PubChem BioAssay)
Shown are actives, neighbours in structure and some others; about 21% of the full set was active somewhere.
Pf growth 96h = P. falciparum growth inhibition at 96 hours | AID 504834 | Potency, µM (series often up to 28.7 µM), for the others: top-dose activity change, negative = inhibition, usual class: inhibitors | P. falciparum luciferase reporter growth, 96 h | 320,000 compounds, 6.9% hits; note: potency is the fitted concentration of half-maximal effect; % is set by controls: 0 for no effect and ±100 for the full control effect
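Delayed-death screen, second-generation endpoint: infected erythrocytes, 2% hematocrit, 0.05% parasitemia final; 96 hours at 37 C, 5% CO2; luciferase detection reagent; luminescence decrease equals reduced growth.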
Cycloheximide cs = affects cycloheximide protein synthesis inhibition readout, counter-screen. cell reporter, cycloheximide protein synthesis inhibition counterscreen. max response, %. 300,000 compounds, 12% hits; in the data active = max response mostly above about 13%, no sharp cut-off; inactive = mostly below about 14%; note: read at 38.3 µM for the half of the compounds with a filed dose; 0% is about no effect
Pf growth 48h = inhibits P. falciparum growth in the first generation, 48 h; 310,000 compounds, 5.9% hits; P. falciparum luciferase growth in erythrocytes, 48 h; Potency, µM (series often up to 28.7 µM), inactives show top-dose activity change, negative = inhibition, actives largely listed as inhibitors; note: potency is the fitted concentration of half-maximal effect; % is set by controls: 0 for no effect and ±100 for the full control effect
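A one-generation exposure of luciferase-tagged malaria parasites in RPMI 1640/Albumax erythrocyte culture, 37 C and 5% CO2. Inhibition is inferred from decreased luminescence after adding detection reagent.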
HCV inhibitor = inhibitors of hepatitis C virus infection | 340,000 compounds, 3.4% hits | Potency, µM (doses to about 41.8 µM), for inactives: at the highest dose activity change, negative = inhibition, actives largely listed as inhibitors | Huh7.5.1 HCVcc-Cre infection, luciferase reporter, 44 h | AID 651820; note: potency is the fitted concentration of half-maximal effect; % is set by controls: 0 for no effect and ±100 for the full control effect
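Compounds are dispensed onto cells plated 4 h earlier at 1,000 per well, with HCVcc-Cre virus (about 0.5 moi) added next. Following 44 h of culture, luminescent signal is measured for 15 sec after 15 min with substrate at room temperature.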
Shiga toxin inh = blocks Shiga toxin action in Vero cells. Vero cells, Shiga toxin protein synthesis inhibition reporter. 290,000 compounds, 9.2% hits. AID 2315. inhibition, % at 38.7 µM; in the data active = inhibition mostly above about 28%, no sharp cut-off; inactive = mostly below about 43%; note: 0% is about no effect
HCMV antiviral = inhibitors of human cytomegalovirus | 410,000 compounds, 4.5% hits | AID 1259415 | HFF cells, HCMV-luciferase reporter, 72 h; active compounds read low | activity change, negative = inhibition, % at 57.5 µM; in the data active = activity change below about -60%; inconclusive = no clear call, values can overlap the other calls; inactive = above about -39%; note: % is set by controls: 0 for no effect and ±100 for the full control effect
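Two-dose cell screen: HFF monolayers treated with compounds and infected with luciferase-expressing HCMV at 1 PFU/cell, 72 h at 37C, then lysed for luciferase measurement.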
Numbers without * were called inactive; ? = inconclusive; . = no result given; [ ] = remark or other dose. Unless noted, calls come from the whole dose curve; as a rule, active = well fitted inhibition curve with a large enough effect; inconclusive = small, poorly fitted or top-dose-only effect, or another doubt; inactive = no such curve, though single readings can be large or run the other way.

SMILES | Pf growth 96h | Cycloheximide cs | Pf growth 48h | HCV inhibitor | Shiga toxin inh | HCMV antiviral
c1ccc(CN2CCN(C3CCCSc4ccccc43)CC2)cc1 (stereo unspecified) | . | . | . | 0% | . | 28
COCCCNC(=O)CCCCn1c(=O)c2ccccc2n(CC(=O)Nc2ccc(C)cc2C)c1=O | . | . | . | . | . | -5
COC(=O)c1ccc(COC(=O)CCC(=O)c2cccs2)cc1 | 73% | 62* | 30% | 16% | 121* | 94
Cc1ccc(C(=O)COC(=O)c2cccc(NC(=O)c3ccc(Br)cc3)c2)cc1 | . | . | . | . | . | 26
COc1ccc(N=c2cc(-c3ccc(O)cc3)oc3ccccc23)cc1 | ? | 42* | 3.3µM* | ? | 12* | -26
CCOC(=O)c1c(S(=O)(=O)NCC(=O)N2CCN(c3ccccc3)CC2)c(C)n(C)c1C | 22% | 11 | -2% | 18% | -5 | 25
CC1=CN(S(=O)(=O)c2ccc(C)cc2)C[C@@H]2[C@H]3CC[C@H](C3)[C@H]12 | . | . | . | 4% | . | -37
Cc1ccc2nc(NC(=O)CSCc3ccccc3)sc2c1 | ? | 8 | . | 20% | -2 | 36
COc1ccc(OCCCC(=O)Nc2ccc(S(=O)(=O)N3CCOCC3)cc2)cc1 | ? | . | ? | ? | . | -1
N#Cc1cccc(-n2c(-c3ccccc3)nnc2-c2ccccc2)c1C#N | . | 19* | 5.2µM* | 3% | 24 | -35
COc1ccc(NC(=O)C2CC(=O)N(Cc3ccc(C)cc3)C2)cc1S(=O)(=O)N1CCCCC1 (stereo unspecified) | ? | -2 | ? | ? | 4 | -8
COc1cccc(-c2csc(NC(=O)C3CC3)n2)c1 | 212% | 18 | . | -20% | 40 | 29
Brc1ccc(CNc2nc3ccccc3n2CCN2CCCCC2)cc1 | 13µM* | -2 | ? | ? | -16 | 0
COc1cccc(CN(C)C(=O)c2ccc(NC(=O)CC3SC(N4CCCC4)=NC3=O)cc2)c1OC (stereo unspecified) | 6.6µM* | . | ? | 5% | . | -13
O=C(CNS(=O)(=O)c1cccc(Br)c1)NCC1CCCCC1 | 56% | -6 | 14% | 14% | -3 | -5
S=C(NCCc1ccccn1)Nc1cc(Cl)cc(Cl)c1 | 13µM* | -1 | ? | -19% | -5 | -29
Oc1ccccc1-c1nc(NCc2ccco2)c2ccccc2n1 | ? | 25* | -22% | 3.2µM* | 36* | 2
Cc1[nH]c(C)c(Cl)c(=O)c1Cl | 3.4µM* | . | 6µM* | . | . | .
CCOC(=O)c1sc(NC(=O)CSc2nc(C)cc(-c3ccccc3)n2)c(C#N)c1C | 41% | 9 | 5% | 24% | -8 | -3
CC(=O)Nc1ccc(-c2csc(NC(=O)CCNC(=O)c3ccco3)n2)cc1 | . | . | . | -24% | . | 36
Cc1cccc(Cn2c(SCc3ccc(C(=O)N4CCCCCC4)cc3)nc3ccncc32)c1 | . | 19 | . | . | 8 | -90*
O=C(Nc1c(F)cc(F)cc1Br)c1cc(-c2ccc(O)cc2)on1 | -25% | 31* | . | -20% | 23 | -9
COc1ccc(Nc2nnc(SC(C(=O)Nc3cc(C)ccc3C)c3ccccc3)s2)cc1 (stereo unspecified) | ? | -2 | ? | ? | 4 | -100*
COc1ccc(C2=NOC(Cn3nc(-c4ccccc4)cc3C(=O)NCc3ccc(C)cc3)C2)cc1 (stereo unspecified) | . | . | . | 12% | . | -13
COc1ccc(C(=O)N2CCC(C(=O)Nc3ccc4c(c3)OCCO4)CC2)cc1 | 35% | 48* | . | -15% | 43 | ?
SMILES | Pf growth 96h | Cycloheximide cs | Pf growth 48h | HCV inhibitor | Shiga toxin inh | HCMV antiviral
CC1Oc2ccccc2N(CC(=O)Nc2ccc3c(c2)OCCO3)C1=O (stereo unspecified) | 12µM* | 44* | 46% | ? | 90 | 64
CCc1cnc2c(c1SC(C(C)=O)C(=O)N(C)C)c(=O)n(C)c(=O)n2C (stereo unspecified) | . | . | . | . | . | -24
NC(=O)c1ccc(NC(=O)C2CCCO2)cc1 (stereo unspecified) | -29% | -4 | 22% | 4% | -11 | 13
O=C(N/N=C/c1ccc(O)cc1)c1cc(C2CC2)[nH]n1 | 14% | 12 | 7% | 12% | -30 | 18
O=C(Nc1cccc(F)c1)N1CCC(c2ccccc2)CC1 | -15% | 41* | ? | -9% | 74* | -36
CC(=O)Nc1ccc(SCC(=O)Nc2ccc3c(c2)OCCO3)cc1 | . | . | . | -15% | . | 1
O=C(Nc1ccc(OCC(=O)N2CCOCC2)cc1)c1cccc(Cl)c1 | -3% | 20 | 2% | 23% | 26* | 80
CC(C)(C)OC(=O)N1CCC(C(=O)NCC2CCCO2)CC1 (stereo unspecified) | -30% | -2 | 1% | 14% | -7 | -21
Cc1ccc(NC(=O)Nc2cccc([N+](=O)[O-])c2)nc1 | ? | 20* | 83% | -7% | 85* | 13
Cc1nc2ncnn2c(C)c1CCC(=O)NCc1ccc(Cl)cc1 | . | . | . | . | . | 16
CCC(=O)c1ccc2c(c1)N(CCCN(C)C)c1ccccc1S2 | ? | . | ? | ? | . | 18
COc1ccc(CCNC(=O)c2nnn(CC(=O)Nc3ccc(C)cc3C)c2N)cc1OC | ? | 12 | 21% | ? | -3 | -8
CN1CCN(S(=O)(=O)c2cccc(C(=O)N(Cc3nnc(-c4ccccc4Cl)o3)C3CC3)c2)CC1 | 15µM* | 1 | ? | 13% | 14 | -2
C/C(=N\Nc1nnc2c3ccccc3n(C)c2n1)c1ccc(C)o1 | ? | 13 | ? | -28% | 29 | 36
Cc1ccccc1-c1cc2nc(C)c(Cl)c(=O)n2[nH]1 | . | . | . | 11% | . | -30
Cc1ccc(Nc2cc(C)nc3c(C)cccc23)cc1 | ? | 7 | ? | ? | -4 | -34
COc1cc(NC(=S)NCC2CCCO2)c(OC)cc1Cl (stereo unspecified) | 8.3µM* | -1 | -11% | ? | -3 | ?
Cc1ncc([N+](=O)[O-])n1Cc1ccc(Br)cc1 | -15%[5.75 µM] | 6 | 7% | 11% | -9 | -23
Cc1cc(NC(=O)C2CC(c3ccc(F)cc3)=NO2)no1 (stereo unspecified) | 5.2µM* | -3 | . | 3% | -11 | 42
